Measurements from PubChem BioAssay AID540267 (National Center for Advancing Translational Sciences (NCATS), 2011).
Out of some 340,000 compounds screened, about 530 (0.16%) were called active. Roughly 2% stayed inconclusive and do not appear here. This is one part of a sample in which actives are shown more often than they occur. A number with no mark means an inactive call. Rule as the data show it: active = activity change below about -80%; inconclusive = between about -30% and that limit; inactive = weaker than that.

Experiment: Small Molecules that selectively kill Giardia lamblia: qHTS;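 also: parasites exposed to compound for two days anaerobically before the ATP read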
Settings: Giardia lamblia trophozoite viability; at 7.66 µM; stronger effect = lower value
Description: Giardia lamblia is a human pathogen afflicting impoverished nations, and the most common cause of outbreaks of diarrhea in the United States. Giardia has been classified by the CDC as a category B bioterrorism organism. The favored anti giardiasis drugs in the US are metronidazole or tinidazole, compounds that have undesirable side effects. Moreover, increasing resistance to drug regimes and recurrence are a concern. It is thus clear that alternative drug treatments are needed.
In a collaboration between the University of Maryland, College Park and the NIH Chemical Genomics Center, a bioluminescence Giardia viability assay based on the trophozoites' ATP content was developed. This assay is suitable for high throughput screening, and miniaturized the assay for compound screening in 1536-well plates. The goal of the project is to screen the Molecular Libraries Small Molecule Repository (MLSMR) for compounds that selectively kill Giardia trophozoites.
NIH Chemical Genomics Center [NCGC]
NIH Molecular Libraries Probe Centers Network [MLPCN]
Assay Submitter (PI): Osnat Herzberg, University of Maryland, College Park, MD.
1. Dispense 2 ul/well media
2. Dispense 23 nl/well compounds
3. Dispense 4 ul/well Giardia trophozoites at a concentration of 100 cells/well
4. Incubate 48 hrs at 37 deg C anaerobically
5. Dispense 4 ul/well ATPLite 1-Step Luminescence assay kit
6. Incubate 15-30 min at room temperature
7. Read luminescence signal on ViewLux plate reader
% is scaled to controls: 0 for no effect and ±100 for the full control effect.

Row | SMILES | activity change
1 | CNC(=O)[C@]1(C(F)(F)F)C[C@H](CCc2ccccc2)CCCO1 | -0.81%
2 | COc1ccc(S(=O)(=O)N2CCC(C(=O)OCC(=O)c3ccccc3)CC2)cc1[N+](=O)[O-] | -0.271%
3 | c1ccc(Cn2nnc3c(N4CCCCC4)ncnc32)cc1 | 6.21%
4 | CCC1(C)Cc2c(sc3[nH]c(=S)n(Cc4ccccc4)c(=O)c23)CO1 (stereo unspecified) | -14.6%
5 | CN(C)S(=O)(=O)c1cc(C(=O)Nc2ccn(C)n2)c(Cl)cc1Cl | 4.66%
6 | CC1(C)OC(=O)N2CCc3ccccc3C21C (stereo unspecified) | -12.9%
7 | COc1ccc(CCn2c3c(c(=O)[nH]c2=S)CN(C(C)C)CN3)cc1OC | -2.67%
8 | CCOc1ccc(C(C)=O)cc1CSc1nnc(-c2ccncc2)n1CCOC | 1.79%
9 | C/C(CC(=O)Nc1ccc(C)cc1C)=N\NC(=O)C(C)C | -14.4%
10 | CC(=O)N1CCc2c(sc(NC(=O)CCS(=O)(=O)c3ccccc3)c2C#N)C1 | -1.29%
11 | CCCN1CCC(=O)N(C(CSc2ccc(OC)cc2)Cc2ccccc2)CC1 (stereo unspecified) | -25.3%
12 | COC(=O)CSc1nnc(NC(=O)CCc2ccccc2)s1 | -28.2%
13 | COc1ccc(Br)cc1C1C2C=CCC(C)C2C(=O)N1Cc1ccccc1 (stereo unspecified) | 20%
14 | C=CCOc1ccc(/C=C/C(=O)OCC(=O)NC(C)c2ccc(F)cc2)cc1 (stereo unspecified) | -21.6%
15 | CN(c1ccccc1)S(=O)(=O)c1cccc(NC(=O)Cc2c(F)cccc2Cl)c1 | 6.09%
16 | CC(C)C(=O)N1c2ccccc2NC2=C(C(=O)CCC2)C1c1ccc(N(C)C)cc1 (stereo unspecified) | 1.62%
17 | O=C(NNC(=O)c1ccccc1[N+](=O)[O-])Nc1ccccc1C(F)(F)F | -21.9%
18 | O=C(O)C1CC=CC2CCN(C3CCCCC3)C(=O)C21 (stereo unspecified) | -16.4%
19 | CCc1ccc(OCCCn2c(CCCNC(=O)C3CCCCC3)nc3ccccc32)cc1 | -7.56%
20 | c1ccc(-c2ccc(OCCN3CCOCC3)cc2)cc1 | 19.5%
21 | C=CCCN(C(Cc1ccccc1)C(=O)OC)S(=O)(=O)c1cc(Br)ccc1Br (stereo unspecified) | -13%
22 | CC(Nc1nc(N2CCN(CCO)CC2)nc2ccccc12)c1ccccc1 (stereo unspecified) | -93.8% (active)
23 | COc1ccc2c(C)cc(SCC(=O)NCC3CCCO3)nc2c1 (stereo unspecified) | -1.83%
24 | COc1ccc(C2CC(O)(c3ccccc3)Oc3cc(C)cc(C)c32)cc1 (stereo unspecified) | -2.28%

Row | SMILES | activity change
25 | CN(CCO)c1ccc(/C=N/Nc2nncc3ccccc23)cc1 | -87.9% (active)
26 | Cn1c(SCC(=O)Nc2ccc(Br)cc2F)nnc1-c1ccco1 | -12.3%
27 | O=C(Nc1ccc(Br)cn1)c1ccc([N+](=O)[O-])cc1Cl | -28.4%
28 | C/C(=N\Nc1nncc2ccccc12)c1ccc(Cl)c([N+](=O)[O-])c1 | -7.6%
29 | COc1ccc(S(=O)(=O)N2CCOCC2)cc1NC(=O)Cc1c(F)cccc1Cl | 0.481%
30 | Cc1cccc(/C=N/NC(=O)CNc2cccc3ccccc23)n1 | -9.25%
31 | CCOc1ccc(C(=O)NC(C(=O)NCc2ccccn2)C(C)C)cc1 (stereo unspecified) | -4.15%
32 | CC1CC(C)(C)CC2(C1)NC(=O)N(CC(=O)Nc1nccs1)C2=O (stereo unspecified) | 7.14%
33 | O=C(Nc1cccc([N+](=O)[O-])c1)c1ccc2c(c1)OCO2 | 7.08%
34 | O=C(Cc1c(F)cccc1Cl)Nc1ncc([N+](=O)[O-])s1 | -90.9% (active)
35 | Cc1ccc2ccc3c(c2n1)NS(=O)(=O)c1ccccc1-3 | -5.37%
36 | Cc1ncc([N+](=O)[O-])n1CCOC(=O)c1ccc(Br)cc1 | -80.4% (active)
37 | Cc1ccc(-c2nnc3ccc(SCC(N)=O)nn23)cc1 | 5.27%
38 | CN(C)Cc1cn(-c2ccccc2)nc1-c1ccccc1 | 2.86%
39 | O=C(Nc1cc(S(=O)(=O)N2CCCCC2)ccc1Cl)C1COc2ccccc2O1 (stereo unspecified) | 9.58%
40 | Cn1c(-c2ccco2)nc2cc3ccccc3cc21 | -82.6% (active)
41 | CC(C)c1cc(C(=O)N/N=C/C(Br)=C/c2ccccc2)n[nH]1 | 15.8%
42 | CC(C)Cn1c(N)c(C(=O)COC(=O)C2CCCN2C(=O)c2cccs2)c(=O)n(C)c1=O (stereo unspecified) | 20.2%
43 | C=CCn1c(CCNC(=O)c2ccccc2F)nnc1SCC(=O)Nc1ccc(OC)cc1 | 1.96%
44 | CC(C)C(NC(=O)C1CCC(C(C)(C)C)CC1)C(=O)NCCCN1CCCCC1 (stereo unspecified) | -2.26%
45 | O=C(CCc1ccccc1)Nc1ncc([N+](=O)[O-])s1 | -95.3% (active)
46 | O=C(c1cccc(F)c1)N1CCN(c2ccc([N+](=O)[O-])c3cccnc23)CC1 | -82.8% (active)
47 | COc1cc(OC)c2c(c1C(CCN1CCCCC1)c1ccc(N(C)C)cc1)OC(=O)CC2c1ccc(N(C)C)cc1 (stereo unspecified) | 7.67%
48 | CCN(CC)c1nc(C#N)nc(OC)n1 | -9.05%

Row | SMILES | activity change
49 | O=C(Cc1ccccc1)Nc1c(C(=O)N2CCCCCC2)cnn1-c1ccccc1 | 7.39%
50 | COc1ccc(-c2ccc(OC)c(C3C4C=CCC(C)C4C(=O)N3Cc3ccccc3)c2)cc1C (stereo unspecified) | 12.9%
51 | O=C(Nc1ncc([N+](=O)[O-])s1)C1COc2ccccc2O1 (stereo unspecified) | -95.9% (active)
52 | CC(C)C(C)NC(=O)COc1nc2ccccc2nc1N(C)C1CCCCC1 (stereo unspecified) | 0.279%
53 | COc1cccc(/C=N\Nc2nncc(-c3ccccc3)n2)c1 | 5.7%
54 | NC(=O)c1ncn([C@@H]2O[C@H](CN=C3NS(=O)(=O)c4ccccc43)[C@@H](O)[C@H]2O)n1 | -14.2%
55 | NS(=O)(=O)c1ccc(NC(=O)CSc2nnc3c(n2)[nH]c2ccccc23)cc1 | -21.1%
56 | O=C(Nc1cccc2cccnc12)C(F)(F)F | 11.7%
57 | COc1ccc(OCCn2ccnc2C)cc1 | 8.15%
58 | C=C1CCN(Cc2ccc(OC)cc2)S(=O)(=O)c2ccccc21 | 23.9%
59 | COc1ccc(-c2ccc(C3C4C=CCCC4(C)C(=O)N3Cc3ccccc3)c(F)c2)cc1OC (stereo unspecified) | 5.8%
60 | COc1ccc(C(CCN2CCOCC2)c2c(OC)cc(OC)c3c2OC(=O)CC3c2ccc(OC)cc2)cc1 (stereo unspecified) | 12.9%
61 | O=C1C[C@@H](c2ccc3ccccc3c2)N1S(=O)(=O)c1ccccc1[N+](=O)[O-] | 0.869%
62 | c1ccc2cc3c(NCCN4CCOCC4)ccnc3cc2c1 | -97.2% (active)
63 | COC(=O)C1=C(C)N(C)C(=O)NC1c1ccc([N+](=O)[O-])o1 (stereo unspecified) | -87.4% (active)
64 | CCCN1CCC(=O)N(C(CSc2ccc(C)cc2)Cc2ccccc2)CC1 (stereo unspecified) | 13%
65 | C=CCNC(=O)c1ccc2nc(-c3ccco3)c(-c3ccco3)nc2c1 | -26.3%
66 | CCOc1nc(NCCN2CCOCC2)nc(Nc2ccc(C)cc2)n1 | 17.9%
67 | O=C1c2ccccc2C(=O)N1c1ccc(S(=O)(=O)N2CCOCC2)c2ccccc12 | -26.6%
68 | O=C(Nc1ccc(Br)cn1)c1ccc([N+](=O)[O-])o1 | -87.6% (active)
69 | COc1ccc(C2NC(=O)N(C)C(C)=C2[N+](=O)[O-])cc1 (stereo unspecified) | 22.3%
70 | COc1ccc(S(=O)(=O)Nc2cccc3cccnc23)c(N)c1 | -6.45%
71 | O=C(c1cccc(F)c1)N1CCN(c2ccc([N+](=O)[O-])c(N3CCCCC3)c2)CC1 | 5.61%
72 | CCOc1cc2[nH]c(=O)n(CCC(=O)NCc3ccc(OC)cc3)c(=O)c2cc1OCC | -9.64%

Row | SMILES | activity change
73 | Cc1ccc(S(=O)(=O)N2CCN(C(=O)CSc3cc(C)ccc3C)CC2)c(C)c1 | -9.03%
74 | C=C1CCN(C(CC(C)C)C(=O)NCc2cc(OC)c(OC)c(OC)c2)S(=O)(=O)c2ccccc21 (stereo unspecified) | -2.48%
75 | COc1ccc(CN2CCC(=O)c3ccccc3S2(=O)=O)cc1 | -21.5%
76 | COC(=O)C1=C(C)N(C)C(=S)NC1c1ccccc1 (stereo unspecified) | -6.21%
77 | O=S(=O)(Nc1cccc2cccnc12)c1cccc2cccnc12 | -17.9%
78 | N#Cc1c(N)nc2c(c1N)CC(C(F)(F)F)O2 (stereo unspecified) | -7.55%
79 | O=C1CC(c2ccccc2)CC2=C1C(c1ccco1)n1nc(C(F)(F)F)nc1N2 (stereo unspecified) | 14.6%
80 | CNN/C(N=Cc1ccc([N+](=O)[O-])s1)=N\S(=O)(=O)c1cc(C)c(Cl)cc1SCc1ccccc1 | -85.8% (active)
81 | Cc1cc(C(=O)N/N=C/c2cc([N+](=O)[O-])cc(C)c2O)n[nH]1 | -15.8%
82 | C=CCSc1nnc(N2C(=O)C(O)=C(C(=O)c3ccco3)C2c2ccc(F)cc2)s1 (stereo unspecified) | -13.6%
83 | CN1C(=O)c2ccc(C(=O)Nc3ccc(Br)cn3)cc2C1=O | 6.68%
84 | CCOCN(C(=O)Cn1c(C(C)O)nc2ccccc21)c1c(C)cccc1CC (stereo unspecified) | 8%
85 | COc1cc(SC)ccc1C(=O)N(Cc1ccccc1)c1ccccc1 | -27.1%
86 | O=C(/C=C/c1ccc([N+](=O)[O-])o1)NNC(=O)c1ccc(F)cc1 | 2.18%
87 | CC(=O)OCC(NC(=O)C(Cc1ccccc1)NC(=O)OC(C)(C)C)C1OC(n2ccc(=O)[nH]c2=O)C(OC(C)=O)C1OC(C)=O (stereo unspecified) | -16.1%
88 | Cc1ccc(SCC(CC(C)C)N2CCN(CCc3ccccc3)CCC2=O)cc1 (stereo unspecified) | -1.92%
89 | COC(=O)C1=C(C(=O)c2ccc(C)cc2)C(c2ccccc2)n2nnnc2N1 (stereo unspecified) | 2.03%
90 | CC1CC(C)CN(c2oc(-c3ccc(OCc4ccc(Cl)cc4)cc3)nc2C#N)C1 (stereo unspecified) | 25.3%
91 | Cc1ccc(-c2nc3ccccn3c2Nc2ccc(F)cc2)o1 | 13.3%
92 | O=C(COc1ccccc1[N+](=O)[O-])N/N=C/c1ccc[nH]1 | 5.97%
93 | COc1ccc(CN(Cc2ccccc2)C(=O)c2ccc(O)cc2)cc1COc1ccc(NC(C)=O)cc1 | 41.3%
94 | COc1cccc(C(=O)c2sc3nc(-c4ccccc4)cc(C(F)(F)F)c3c2N)c1 | 4.39%
95 | CCN(CC)S(=O)(=O)c1cc(C(=O)Nc2cc(S(=O)(=O)N3CCOCC3)ccc2N2CCCC2)ccc1F | -19.1%
96 | OCCNc1ncnc2oc(-c3ccco3)c(-c3ccco3)c12 | -2.77%
